From PubChem BioAssay
ssDAF-12 act: activates DAF-12 receptor from parasite S. stercoralis; HEK293 ssDAF-12/GRIP1 lit1-tk-luc reporter, luminescence; % of 3 µM dafachronic acid response; activation, % at 6.8 µM; hit rate 1% among 370,000;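 active = activation above the mean over all tested compounds plus 3 SD, cut at about 0.9% in these data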;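 also: 0% = DMSO-only wells and 100% = 3 µM delta7-dafachronic acid wells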
hgDAF12 agonist: agonists of H. glycines DAF-12 nuclear receptor. HEK293 GAL4-hgDAF12 UAS-luciferase reporter, agonist luminescence; normalized to butyrate control. activation, % at 6.8 µM. hit rate 1.8% among 370,000. AID 687014;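 active = activation above a cutoff set at the mean of all screened compounds plus 3 SD, cut at about 10% in these data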;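 also: 0% = DMSO wells and 100% = sodium butyrate wells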
hcDAF12 agonist: activators of H. contortus DAF-12 nuclear receptor; HEK293 hcDAF-12 lit1-tk-luc reporter, luminescence; 0% DMSO, 100% Δ7-dafachronic acid; activation, % at 6.8 µM; hit rate 1.4% among 370,000; AID 652067;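 active = activation above the mean of all tested compounds plus 3 SD, cut at about 5.5% in these data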;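 also: 100% = response to 3 µM Δ7-dafachronic acid high control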
DAX1 inh-1: inhibitors of human orphan nuclear receptor DAX1 (NR0B1). P51843. hit rate 0.99% among 340,000. HEK293 Gal4-DAX1 luciferase reporter, luminescence. AID 504766. inhibition, % at 6.75 µM;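 active = inhibition above the mean over all tested compounds plus 3 SD, cut at about 4.2% in these data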;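 also: 0% = DAX1-transfected cells with DMSO and 100% = empty-vector control cells with DMSO; inhibition shows as a rise in luminescence from relieved DAX1 repression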
Target sequence (P51843 207-470 limits assumed): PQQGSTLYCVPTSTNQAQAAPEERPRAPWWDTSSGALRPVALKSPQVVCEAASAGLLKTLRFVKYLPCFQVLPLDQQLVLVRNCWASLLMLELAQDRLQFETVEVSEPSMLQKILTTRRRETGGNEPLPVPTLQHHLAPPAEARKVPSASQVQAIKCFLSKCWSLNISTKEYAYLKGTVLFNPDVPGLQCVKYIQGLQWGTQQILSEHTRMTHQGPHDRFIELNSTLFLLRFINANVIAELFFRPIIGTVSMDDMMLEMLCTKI
SMARCA2 activ: activators of SMARCA2 function | activation, % at 9.1 µM | MG213 cells, MMTV-luciferase reporter, dexamethasone, overnight | hit rate 1% among 370,000; in the data active = activation above about 7.8%;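 also: 0% = vehicle wells and 100% = reference activator wells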
DAX1 inh-2: DAX1 (NR0B1) inhibition, primary screen | hit rate 1.1% among 370,000 | inhibition, % at 6.8 µM | AID 652010 | HEK293T StAR-luciferase reporter, SF-1/DAX-1 repression relief;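 active = inhibition above the mean over all tested compounds plus 3 SD, cut at about 3.6% in these data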;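 also: 0% = DAX-1 cells with DMSO and 100% = cells lacking DAX-1 with DMSO; higher inhibition means more luminescence from relief of DAX-1 repression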
DAX1 conf: NR0B1 (human) inhibition, confirmation. shares compounds with DAX1 inh-2. HEK293T StAR-promoter luciferase reporter, SF-1/DAX-1 repression. inhibition, % at 6.8 µM. hit rate 87% among 2,400. AID 652134;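 active = inhibition above the average of every tested compound plus 3 SD, cut at about 3.8% in these data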;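 also: 0% = DAX-1 cells with DMSO and 100% = no DAX-1 control cells with DMSO; active compounds raise luminescence by relieving repression of the StAR reporter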
SF1 mutant ctr: counter-screen for DAX1 inhibitors: nonselective inhibitors with SF-1 AF2 mutant; shares compounds with DAX1 inh-2; HEK293 StAR-luciferase, luminescence; inhibition, % at 6.8 µM; hit rate 78% among 2,400; AID 652136;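 active = inhibition above the mean of all tested compounds plus 3 SD, cut at about 3% in these data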;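 also: 0% = DAX-1 transfected cells with DMSO and 100% = cells without DAX-1 with DMSO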
Active calls of the source: *; x = not tested or not shown. Only some compounds are listed: those with a hit (about 4.8% of all), similar ones and a draw of the others.

SMILES | ssDAF-12 act | hgDAF12 agonist | hcDAF12 agonist | DAX1 inh-1 | SMARCA2 activ | DAX1 inh-2 | DAX1 conf | SF1 mutant ctr
C/C(=N\NC(=O)Cc1ccccc1)c1ccc(Br)s1 | -1 | 1 | -1 | 0 | 3 | 0 | x | x
COc1ccc(-c2nnc(SC3CCOC3=O)n2C2CCCCC2)cc1OC (centres undefined) | -1 | 2 | -1 | 0 | -3 | 1 | x | x
CN1CCN(c2ccc(NC(=O)c3ccco3)cc2Cl)CC1 | 0 | 10 | 5.9* | 0 | 5 | 15* | 12* | 5.2*
O=C(Nc1nnc(-c2cccs2)s1)C1CC1 | 0 | 2 | 0 | 1 | 1 | 2 | x | x
Cc1ccc(C(=O)N2CCN(c3ccc(NC(=O)c4cccs4)cc3)CC2)cc1 | -1 | -1 | -2 | 0 | 4 | -3 | x | x
C/C(=N\NC(=O)c1ccn(C)n1)c1ccc(NC(=O)c2cccc(F)c2)cc1 | 0 | 9 | 2 | 0 | 2 | 8.4* | -2 | -1
Nc1c(C(=O)Nc2ccc3c(c2)OCCO3)nnn1Cc1cccc(F)c1 | -1 | 7 | 0 | 2 | 4 | 7.7* | 9.4* | 5.3*
C[C@@H]1CN([C@@H](C)CO)C(=O)CCCn2nncc2CO[C@@H]1CN(C)C(=O)c1ccccc1 | -1 | 0 | -1 | 0 | -3 | 0 | x | x
C=CCc1c(OC(C)=O)c2ccccc2n(C)c1=O | -1 | 1 | -2 | -2 | 0 | 0 | x | x
O=S(=O)(c1ccc(Cl)cc1)N1CCN=C1SCc1cccnc1 | -2 | 1 | -1 | 0 | 0 | -1 | x | x
Cc1nnc(NC(=O)c2ccccc2Br)s1 | -1 | 1 | 0 | 0 | 2 | 1 | x | x
CCCN1CCN(CCCNC(=O)C(CC)n2nc(C)c3sc4ccccc4c3c2=O)CC1 (centres undefined) | -1 | 1 | 2 | 1 | -3 | 5.3* | 3 | 4.3*
Cc1nn(-c2ccccc2)c(Cl)c1/C=N/NC(=O)c1ccnn1C | 0 | 8 | 3 | 1 | 6 | 7.2* | 9.4* | 6.4*
O=C(NC(=S)N(CCc1ccccc1)CCc1ccccc1)c1ccco1 | 0 | -2 | -3 | 0 | -2 | -1 | x | x
COc1ccc(-n2c(=S)[nH]c3c(oc4ccccc43)c2=O)cc1 | -1 | 0 | 0 | 0 | -1 | 0 | x | x
COc1ccc(/C=C/C(=O)Nc2ccccc2C(=O)N2CCCC2)cc1 | -2 | 0 | 0 | 0 | 0 | 1 | x | x
CN(C(=O)CSc1nc2ccccc2o1)C1CCCCC1 | 0 | 13* | 0 | 2 | 7 | 9.0* | 7.2* | 5.9*
Nc1nnc(CC(=O)N/N=C/c2ccc(-c3ccc(F)cc3)o2)s1 | -2 | -1 | -2 | x | -3 | 0 | x | x
Cc1ccc(C(=O)CCC(=O)OCC(=O)N(CC(C)C)c2c(N)n(Cc3ccccc3)c(=O)[nH]c2=O)cc1 | 0 | 0 | 0 | -1 | -1 | -1 | x | x
CCSc1ccc(/C(N)=N/OC(=O)c2cccs2)cn1 | 0 | 6 | 2 | 2 | 4 | 3.9* | x | x
CN1CCN(S(=O)(=O)c2ccc(-c3noc(C4CCN(S(C)(=O)=O)CC4)n3)cc2)CC1 | -1 | 0 | -1 | -1 | -4 | 0 | x | x
COc1ccc(NC(=O)CSc2nccn2Cc2ccco2)cc1 | 0 | 8 | 1 | 1 | 4 | 5.2* | 6.8* | 6.0*
CCOc1ccccc1OCC(=O)Nc1cc(C)on1 | -2 | 1 | 0 | 1 | 2 | 0 | x | x
CCn1cc(Cl)c(C(=O)Nc2ccc3c(c2)OCCO3)n1 | 1 | 13* | 2 | 1 | 4 | 6.1* | 9.7* | 5.5*
O=S(=O)(Nc1nccs1)c1cnc(Cl)c(Br)c1 | -1 | 0 | 5 | 1 | -4 | 1 | x | x
SMILES | ssDAF-12 act | hgDAF12 agonist | hcDAF12 agonist | DAX1 inh-1 | SMARCA2 activ | DAX1 inh-2 | DAX1 conf | SF1 mutant ctr
Cn1c(Cn2c(=O)sc3ccccc32)nnc1SCC(=O)NC1CCCCC1 | x | x | x | 2 | x | x | x | x
NC(=O)N/N=C/c1sc(N2CCCCC2)nc1-c1cccs1 | -1 | 12* | 0 | -2 | 6 | -2 | x | x
CCN1CCc2c(sc(NC(=O)c3ccc(S(=O)(=O)N4CC(C)OC(C)C4)cc3)c2C(N)=O)C1 (centres undefined) | -1 | 2 | -1 | -1 | 1 | 4.8* | 2 | 3.7*
CCc1ccc(CNC(=O)Cc2ccc(NC(=O)C3=C(C)OCCS3)cc2)cc1 | 0 | 9 | 5 | 0 | 2 | 15* | 21* | -4
FC(F)(F)c1ccccc1Cc1c(-c2ccc(Cl)cc2)nc2ccc(Cl)cn12 | 1 | 12* | 1 | x | 6 | 4.8* | 4.1* | 3.8*
CCc1ccc(NC(=S)N2CCN(C)CC2)cc1 | -1 | 0 | 4 | 1 | 4 | 3 | x | x
Cn1ccc2c(-c3ccc(C(N)=O)cc3)cc3c(c21)C1CCC3O1 (centres undefined) | -1 | -4 | 0 | x | -5 | 4.6* | 1 | 0
O=C1c2ccccc2NC(c2ccccc2O)N1O (centres undefined) | -1 | 2 | 1 | 0 | -1 | 0 | x | x
CCOc1cc(/C=C(/C#N)c2nc3ccccc3[nH]2)ccc1Oc1ccc([N+](=O)[O-])cn1 | -1 | 5 | 5.8* | 0 | 2 | -1 | x | x
Nc1c(C(=O)Nc2ccc3c(c2)OCCO3)nnn1Cc1ccc(Cl)cc1 | 0 | 12* | 5 | 2 | 5 | 8.7* | 7.7* | 5.2*
O=C(O)c1nc(Cl)c(Cl)c(N/N=C/c2ccccc2C(F)(F)F)c1Cl | -1 | 1 | 0 | -2 | 6 | 0 | x | x
O=C(COC(=O)CCc1ccc(S(=O)(=O)N2CCOCC2)cc1)Nc1ccccc1[N+](=O)[O-] | 0 | 1 | 5.6* | 0 | -2 | 1 | x | x
COc1cccc(-n2c([S-])c(C(=O)Nc3ccc(S(=O)(=O)N4CCOCC4)cc3)[n+]3cc(C(N)=O)ccc23)c1 | 0 | 10 | 1 | 4.2* | 0 | 1 | x | x
Cc1ccc2nc(-c3ccccc3)c(Cc3ccccc3C(F)(F)F)n2c1 | 0 | 9 | 4 | x | 3 | 4.7* | 3.8* | 3.8*
Cc1cc(C)c(NC(=O)Nc2ccc3c(c2)OCO3)c(C)c1 | 0 | 4 | 2 | 2 | 2 | 4.7* | 2 | 3.4*
